This passage reports inhibition results from PubChem BioAssay AID488784 (Sanford-Burnham Center for Chemical Genomics, 2010).

Out of some 1,000 compounds screened, about 700 (70%) were called active. The set was probably picked from earlier hits. These entries were drawn from the full list. Values without a mark were called inactive. No stated cut-off is given here; in the data, active means inhibition above about 50%; inactive means the rest.

A short description of the assay: CASP1-PYCARD signaling inhibition in yeast, confirmatory test, counterassay for NLRP3 inhibitor program, one-dose (AID 488784). The settings on record: yeast expressing Caspase-1-ASC, luminescence counter screen; at 10 µM; stronger effect = higher value.
As to `Cc1ccc(O)c(NC(=O)c2cc(-c3ccco3)on2)c1`, the inhibition is 61.9% (active).

For `Cc1cc(C)c(/C=C2\C(=O)Nc3ccccc32)[nH]1`, the inhibition is 40.2%.

Turning to `O=C1CSC(=S)N1c1ccc(O)cc1`, the inhibition is 79.7% (active). Next, `O=C(Oc1c(-c2ccco2)oc2ccccc2c1=O)c1cccnc1`: 58.5% (active); `Cc1ccnc(Nc2nc3ccccc3s2)n1`: 21.8%; `CCCN(CC1CC1)C(=S)NC(=O)c1ccccc1Br`: 53.1% (active). Next, `O=C(Nc1ccccc1Cl)/C(Cl)=C(\Cl)S(=O)c1ccccc1` (stereo unspecified): 98.8% (active); `CC(C)Sc1ncnc2c1cnn2-c1ccccc1`: 40.6%. In the case of `O=C(COc1ccccc1F)Nc1nc(-c2ccccn2)cs1` it was 65% (active); in that of `O=[N+]([O-])c1c(NCCO)cc(Sc2nc3ccccc3s2)c2nonc12`, 65.5% (active). For `O=[N+]([O-])/C=C/c1ccc2c(ccn2Cc2ccccc2)c1`, the inhibition is 99.7% (active). Next, `Cc1cccc(NC(=S)NC(=O)c2ccc(Br)o2)c1`: 76.2% (active); `Fc1ccccc1-c1cc2cc3c(cc2cn1)OCO3`: 51% (active); `Oc1ccc(Br)cc1/C=N/Nc1ccccn1`: 37.1%. In the case of `O=C(Nc1ccc2oc(-c3ccccc3F)nc2c1)c1ccco1` it was 72.2% (active).

Take `COc1ccccc1C(=O)Nc1ccc(NC(=O)c2ccco2)c(C)c1`: the inhibition is 47.5%. Turning to `Oc1c(Cl)cc(Cl)c(Cl)c1Cc1c(O)c(Cl)cc(Cl)c1Cl`, the inhibition is 99.3% (active). Next, `CCN(CC)c1ccc(/C=N/Nc2nc(C)cc(C)n2)c(O)c1`: 55% (active); `N#Cc1nc(Cc2ccccc2)oc1NCCc1ccccc1`: 56.8% (active); `Cn1c(=O)c(C(=O)Nc2ncccn2)c(O)c2ccccc21`: 49.2%. Regarding `C[C@@H]1C[C@@H]2O[C@H]2/C=C\C=C\C(=O)Cc2c(Cl)c(O)cc(O)c2C(=O)O1`, the inhibition was 48.6%. In the case of `CC(C)n1c(COc2ccccc2)nc2ccccc21` it was 59.4% (active).

As to `O=C(NCc1ccc2c(c1)OCO2)c1c(O)nc2sccn2c1=O`, the inhibition was 36.7%. Next, `Nc1c(-c2cccc(Cl)c2)cnn1-c1cccc([N+](=O)[O-])c1`: 53% (active). Next, `Cc1c(C(=O)N2CCCc3ccccc32)oc2ccccc12`: 49.6%; `Cc1cc(C(=O)COc2ccc(Br)cc2F)c(C)n1C1CC1`: 60.1% (active). Next, `CN(C)c1ccnc2sc(C(=O)c3ccccc3)c(N)c12`: 70.2% (active); `Cc1ccc(OCc2nc3ccccc3n2C)cc1`: 76.5% (active).

As for `O=C(CC(O)(C(F)(F)F)C(F)(F)F)Nc1ccc(Cl)c(Cl)c1`, the inhibition is 99.2% (active). In the case of `CC(=O)[C@@]12O[C@@H]1C[C@H]1[C@@H]3CC[C@H]4C[C@@H](O)CC[C@]4(C)[C@H]3CC[C@@]12C` it was 53% (active); in that of `Cn1c(=NC(=O)c2ccco2)sc2cccc(F)c21`, 25%; in that of `CCOC(=O)c1c(C)[nH]c(C(=O)COc2ccc3c(c2)OCO3)c1C`, 66.8% (active). Next, `Cc1ccc(CSc2nsc(C)c2C#N)cc1`: 60% (active).

In the case of `COc1ccccc1OCc1nc2ccccc2s1`, the inhibition was 48.7%. In the case of `Cc1ccc(OCc2nc(C#N)c(N3CCCC3)o2)cc1` it was 71.8% (active); in that of `CCc1noc(C)c1C(=O)Nc1nc2ccc(OC)cc2s1`, 76.8% (active); in that of `CCSc1nc2sc3c(c2c(=O)n1-c1ccc(C)cc1)CCN(C)C3`, 33.2%. Take `CN=C1C=C/C(=N/N=c2\ccn(O)cc2C)C=C1C`: the inhibition was 53.3% (active).

For `CC(=NCc1ccc2c(c1)OCO2)C1=C(O)c2ccccc2C1=O`, the inhibition is 60.2% (active). `CCCNc1ncnc2sc(C)c(C)c12`: the inhibition was 50.8% (active).

For `COc1cc(N2C(=O)CSC2=S)cc(OC)c1OC`, the inhibition is 45.7%. In the case of `Cc1cc(C)nc(NC(=O)Nc2ccccc2C(F)(F)F)n1` it was 55.5% (active). Take `O=C(CSc1ncnc2c1oc1ccccc12)NC1CCCC1`: the inhibition was 39.4%. In the case of `O=C(CSc1ccc(-c2ccc(-n3cccn3)cc2)nn1)Nc1ccc([N+](=O)[O-])cc1` it was 11.2%; in that of `Cc1ccc2cccc(S(=O)(=O)N3CCN(c4ccccc4F)CC3)c2n1`, 52.6% (active). For the compound `Cc1ccc(-c2nn(C(C)(C)C)c3ncnc(N)c23)cc1`, the inhibition is 96.3% (active). In the case of `O=C(Nc1ccc(Oc2ccccc2)cc1)c1ccco1` it was 45.2%; in that of `CC(C)C(=O)N1CCN(CCN=CC2=C(O)CC(c3ccco3)CC2=O)CC1` (stereo unspecified), 55.2% (active). Next, `CC1(C)CCSC(/C=C/c2ccccc2)=N1`: 91.5% (active); `O=[N+]([O-])c1cccc(/C=N/Nc2ncc(Br)cn2)c1`: 62.5% (active); `CCc1cc(C(=O)Nc2nnc(C3CC3)s2)sc1C`: 55.5% (active).
